# Bioassay records from PubChem.
# Tau fibril FP: blocks human tau fibril formation measured by polarization; P10636; K18 P301L tau heparin fibrillization, Alexa594 FP, 6 h; Potency, µM (series often up to 57.7 µM), inactives show at the top dose activity, negative = inhibition, most hits filed as inhibitors; 280,000 tested, 0.39% active; AID 1468; also: potency is read from the fitted curve at half-maximal effect; nearly all actives have a fitted effect of over 55% in size
# Target sequence (P10636 561-689 P618L limits assumed): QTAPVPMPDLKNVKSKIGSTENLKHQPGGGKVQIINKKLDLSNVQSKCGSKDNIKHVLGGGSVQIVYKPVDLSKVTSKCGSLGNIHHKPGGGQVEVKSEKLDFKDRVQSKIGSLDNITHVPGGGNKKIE
#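 Compound effects on tau fibrillization are measured by Alexa 594 fluorescence polarization (ex 555, em 632 nm). K18 P301L tau is used at 15 uM with 0.24 uM labeled tracer, and 20 uM heparin induces aggregation over 6 hr at 37 C.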
# Tau ThT inhib: inhibitors of human tau fibril formation, thioflavin T binding; recombinant tau K18 P301L, heparin-induced fibrillization, ThT fluorescence; Potency, µM (titrated, usually from 57.4 µM), inactives show at the highest dose activity, negative = inhibition, most hits filed as inhibitors; 270,000 tested, 2.1% active; AID 1460; also: potency is read from the fitted curve at half-maximal effect; nearly all actives have a fitted effect of over 55% in size
#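 Heparin-induced (20 uM) aggregation of recombinant human K18 P301L tau, 15 uM unlabeled with 0.24 uM labeled, pH 7 acetate buffer, 6 hr at 37 C with compound. Fibrils quantified by 30 uM ThT fluorescence after 1 hr ambient incubation.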
# Coupling enz: coupling enzyme interference in Giardia aldolase counter-screen. coupling enzyme system counterscreen, AmpLite Red fluorescence. activity change, negative = inhibition, % at 58.2 µM, hits read low. 290,000 tested, 0.67% active. AID 2472; in the data active = activity change below about -30%
#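 Final compound at 57.5 uM, incubated 10 min at RT with coupling enzyme reagent (glyceraldehyde-3-phosphate), then 20 min with substrate and AmpLite Red detection. Fluorescence read at 525/598 nm; tests interference with the coupling assay, not aldolase inhibition.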
# Tau fluor counter: counter-screen for tau fibril formation inhibitors | Potency, µM (titrated, usually from 57.7 µM), for the others: top-dose activity change, negative = decrease | tau K18 P301L (four-repeat tau fragment) Alexa594 fluorescence, heparin fibrillization | 280,000 tested, 0.93% active; also: potency is read from the fitted curve at half-maximal effect; nearly all actives have a fitted effect of over 55% in size
#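 Human K18 P301L tau (15 uM unlabeled plus 0.24 uM Alexa 594-labeled, final) in 100 mM sodium acetate pH 7 was mixed with compound and 20 uM heparin and incubated 6 hr at 37 C.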
# An asterisk follows results filed as active; ? = inconclusive; / = not tested or not shown; ! = a repeat was not active; [ ] = another dose, or the depositor's remark. A selection: hits, their analogues and other compounds. The true share with any hit is near 2.7%. Unless noted, calls follow the shape of the dose curve; as a rule, active = well fitted curve in the direction sought with a large enough effect; inconclusive = small, poorly fitted or top-dose-only effect, or another doubt; inactive = no such curve, though single readings can be large; an effect the other way counts as inactive or inconclusive. % is scaled to controls: 0 for no effect and ±100 for the full control effect.
SMILES,Tau fibril FP,Tau ThT inhib,Coupling enz,Tau fluor counter
Cc1ccc(C)n1-c1sc2c(c1C(=O)O)CCCC2,?,?,5,-23%
COc1ccc2cc(C(c3nnnn3C3CCCC3)N3CCc4ccccc4C3)c(=O)[nH]c2c1 (stereo not drawn),?,28µM*,-33*,-20%
N#C/C(=C/c1ccc2c(c1)OCO2)C(=O)NCCc1c[nH]c2ccccc12,5%,13µM*,-3,20µM*[quencher]
COc1ccc(NC(=O)c2cc(S(=O)(=O)N(Cc3ccccc3)c3ccccc3)ccc2Cl)cn1,-7%,2%,-44*,-16%
CN(C)c1ccc(C(CNS(=O)(=O)c2ccc(F)cc2)c2c[nH]c3ccccc23)cc1 (stereo not drawn),12%,-11%,-8,11µM*[quencher]
COc1ccc(CC(=O)N/N=C(\C)CC(=O)Nc2ccc(N(C)C)cc2)cc1,/,/,0,/
COc1cc(C=C2C(=O)c3ccccc3C2=O)cc(OC)c1OC,-4%,14µM*,3,-28%
CCOC(=O)c1c(/N=C/c2ccc(OC)cc2O)sc2c1CCN(C)C2,-11%,?,-20,?
CC(C)(C)c1ccc(C(=O)NNc2ncnc3c2cnn3-c2ccccc2)cc1,0%,-4%,/,-19%
CCOc1ccc(C(=O)NC2CC(=O)N(c3ccc(C)cc3)C2)cc1OCC (stereo not drawn),-7%,7%,/,8%
CCOC(=O)c1c(-c2cccc([N+](=O)[O-])c2)csc1N,7%,?,-13,22µM*[quencher]
COc1ccccc1NS(=O)(=O)c1cc(NC(C)=O)ccc1N1CCCCC1,-12%,-2%,0,?
COc1ccc(NC(=O)C(=O)c2cn(CC(=O)N3CCCC3)c3ccccc23)c(OC)c1,/,/,1,/
CCN(CC)S(=O)(=O)c1ccc(/C=C/C(=O)O)cc1,2%,2%,10,0%
CCOc1ccc(N2C(=O)/C(=C\c3ccc(OC)c(O)c3)S(=O)(=O)C2c2cccc([N+](=O)[O-])c2)cc1 (stereo not drawn),12%,-2%,-3,-16%
N#C/C(=C\c1ccc(-c2cccc(Cl)c2)o1)C(=O)Nc1cccc2cccnc12,8%,2.5µM*,1,-17%
O=C1C(NS(=O)(=O)c2cccs2)=C(N2CCN(c3cccc(Cl)c3)CC2)C(=O)c2ccccc21,?,4µM*,-23,8.9µM*[quencher]
COc1cccc(NC(=S)N(CCc2c(C)[nH]c3ccccc23)Cc2cccs2)c1,12%,-15%,-2,8.9µM*[quencher]
CC1(C)OC2CC(=O)OCC23C1CC(=O)C1(C)C3CC[C@@]2(C)[C@H](c3ccoc3)OC(=O)C3OC312 (stereo partly drawn),2%,-5%,0,-2%
CC(=O)Nc1ccc2nc(SCCOc3ccccc3Cl)sc2c1,11µM*,?,/,11µM*[quencher]
COc1ccc(Nc2nc(S(=O)(=O)c3ccc(C)cc3)c(Cl)s2)cc1,4%,-17%,-5,10µM*[quencher]
FC(F)(F)c1nc2cc3nc4ccccc4[nH]c3cc2n1,?,5µM*,-19,-30%
N#C/C(=C\c1ccccc1)C(=O)Nc1sc2c(c1C(N)=O)CCC2,8%,1.4µM*,/,-7%
Cn1cccc1C(=O)N1CCC2(CCN(Cc3ccccc3)CC2)CC1,/,/,2,/
O=S(=O)(/N=C/c1c(O)ccc2ccccc12)c1cccs1,?,?,-50*,-25%
SMILES,Tau fibril FP,Tau ThT inhib,Coupling enz,Tau fluor counter
COc1ccccc1OCC(=O)Nc1oc(-c2ccccc2)c(-c2ccccc2)c1C#N,3%,-9%,9,-29%
CCOc1ccc(Cn2c(CNS(=O)(=O)c3ccc(C(C)(C)C)cc3)nc3cccnc32)cc1,9%,-17%,/,-17%
Cc1cnc(CNc2nc(-c3ccccc3C(F)(F)F)nc3ccccc23)cn1,/,/,-2,/
Cc1cc2c(C)nc(N/N=C/c3ccc(F)cc3)nc2o1,6%,?,2,-15%
CCN(c1cc(C)cc(C)c1)S(=O)(=O)c1nnc(NC(=O)c2cccc(F)c2)s1,4%,7%,/,-6%
Cc1cc2cc(C(c3nnnn3Cc3ccccc3)N3CCc4ccccc43)c(=O)[nH]c2cc1C (stereo not drawn),?,16µM*,-45*,-30%
COc1cc(Nc2nc3ccc(Cl)cc3nc2-n2nc(C)cc2C)cc(OC)c1,-18%,5%,/,-27%
Cc1cc(-c2ccccc2)nc(N/N=C/c2ccc(O)cc2O)n1,/,/,-3,/
CN(C(=O)c1cc2c(s1)-c1ccc(Cl)cc1SC2)c1cccc(C(F)(F)F)c1,-4%,-12%,/,-17%
Cc1ccc(NC2=C(NC(=O)c3ccccc3)C(=O)c3ccccc3C2=O)cc1Cl,?,16µM*,-48*,?
Cc1ccc(C)c(NC(=O)Cn2cc(C(=O)C3CCCCC3)c3ccccc32)c1,-20%,-2%,/,-17%
O=[N+]([O-])c1ccc(Nc2nc(N/N=C\c3ccc4c(c3)OCO4)nc(N3CCCCC3)n2)cc1,8%,32µM*,-2,?
CN(C)c1ccc(C(CNC(=O)c2ccc(C#N)cc2)c2c[nH]c3ccccc23)cc1 (stereo not drawn),?,?,-4,14µM*[quencher]
O=C(NCc1nnc2c(C(F)(F)F)cc(Cl)cn12)c1cccs1,/,/,1,/
CC(C)C[C@@H](/C=C/S(C)(=O)=O)NC(=O)[C@H](CC(C)C)NC(=O)[C@H](CC(C)C)NC(=O)OCc1ccccc1,-3%,-16%,/,-9%
COc1ccc(-c2n[nH]c(C(F)(F)F)c2-c2cc3ccccc3o2)c(O)c1,-1%,18µM*,0,?
CCOC(=O)COc1ccc(C(=O)c2ccccc2)c(O)c1,6%,-7%,-1,-8%
O=C1CN(C(=O)c2ccc(S(=O)(=O)N3CCCCC3)cc2)C(c2ccc(F)cc2)c2cc(Br)ccc2N1 (stereo not drawn),?,-6%,/,-24%
CCOC(=O)c1c(C2COc3ccccc3O2)csc1N (stereo not drawn),9%,?,1,25µM*[quencher]
CCOC(=O)c1ccc(NC(=O)c2c(NCc3sccc3C)sc3c2CCCCC3)cc1,-21%,32µM*,/,-28%
COc1cc(OC)cc(-c2nc3nc(C)c(CCC(=O)Nc4ccc(F)cc4F)c(C)n3n2)c1,-8%,?,/,?
CCCS(=O)(=O)c1nc(S(=O)(=O)c2ccc(C)cc2)c(NCc2ccccc2Cl)s1,-10%,0%,/,-22%
Oc1c(Br)cc(Br)cc1C=Nc1ccc2c(c1)OCO2,?,20µM*,-3,-7%
CCC(CC)C(=O)Nc1nnc(S(=O)(=O)N2CCc3ccccc32)s1,2%,?,-6,-26%
O=C(Nc1ccc2c(c1)nc1n2CCN(C2CCCCC2)C1)NC1CCCCC1,9%,?,-32*,-24%
SMILES,Tau fibril FP,Tau ThT inhib,Coupling enz,Tau fluor counter
Nc1sc(-c2ccccc2)cc1C(=O)N/N=C/c1ccc(Cl)cc1,-4%,4µM*,-1,14µM*[quencher]
CN(c1ccccc1)S(=O)(=O)c1cccc(NC(=O)c2cc(=O)c3ccccc3o2)c1,-27%,-18%,0,13µM*[quencher]
C/C(=N\Nc1ccc([N+](=O)[O-])cc1)c1ccc(N2CCOCC2)cc1,?,?,4,?
CN1CC(C(=O)O)Cc2c1ccc1ccccc21 (stereo not drawn),?,?,-46*,?
CCC(=O)c1ccc(NC(C)=O)cc1O,-5%,0%,4,-11%
CCOC(=O)C1=CC2(CC)CCCN3CCc4c(n1c1ccccc41)C32 (stereo not drawn),-9%,-12%,0,-10%
